Bioassay records: PubChem, several laboratories
NRP1-CendR mod: NRP-1/CendR interaction modulation | inhibition, % at 25 µM | 0.85% of 360,000 active | FAM-RPARPAR peptide binding to NRP-1, fluorescence polarization | O14786;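 active means inhibition or corrected inhibition above about 18%, plus a signal ratio from 0.5 to 1.5, limit read from the data, passing the limit was not always enough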
A3G deaminase: blocks human APOBEC3G single-stranded DNA deamination; recombinant A3G, ssDNA deamination FAM/TAMRA fluorescence; inhibition, % at 20 µM; 0.28% of 330,000 active; AID 493012;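 active means inhibition of at least 40% at 20 µM, with no more than 30% in the related APOBEC3A deaminase screen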
Target sequence (Q9HC16 whole entry, looked up): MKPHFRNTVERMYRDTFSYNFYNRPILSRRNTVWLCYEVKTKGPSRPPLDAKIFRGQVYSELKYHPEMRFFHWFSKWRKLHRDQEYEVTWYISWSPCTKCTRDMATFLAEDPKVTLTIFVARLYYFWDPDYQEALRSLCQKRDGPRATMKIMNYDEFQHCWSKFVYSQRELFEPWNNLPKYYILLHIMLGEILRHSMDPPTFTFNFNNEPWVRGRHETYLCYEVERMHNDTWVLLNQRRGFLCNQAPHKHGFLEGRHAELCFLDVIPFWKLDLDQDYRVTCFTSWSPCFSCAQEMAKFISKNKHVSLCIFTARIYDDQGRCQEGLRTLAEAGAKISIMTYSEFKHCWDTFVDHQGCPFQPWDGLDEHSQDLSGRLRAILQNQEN
VLA-4 inh: inhibition in a human VLA-4 binding assay; VLA-4 expressing cells, ligand binding flow cytometry; inhibition, % (about 7 µM as worked out from the volumes in the protocol); 0.2% of 330,000 active; in the data active means inhibition above about 50%
APOBEC3A inh: inhibitors of human APOBEC3A DNA deaminase. 0.41% of 330,000 active. inhibition, % at 20 µM. AID 493011. recombinant A3A, FAM/TAMRA ssDNA deamination fluorescence. P31941;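 active means at least 40% inhibition at 20 µM here, with at most 30% in a related deaminase screen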
beta cell repl: MIN6 beta-cell proliferation induction. proliferation, % at 10 µM. MIN6 cells proliferation, ATPlite luminescence, 48 h; cells starved in 0.2% serum; 100% = growth in 10% serum. AID 2380. 0.29% of 330,000 active;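 active means compounds whose signal lies at least 3.5 SD above the mean of all wells on their plate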
VLA-4 mod pick: confirmation of allosteric modulators of human VLA-4 integrin; shares compounds with VLA-4 inh; inhibition, % at 6.7 µM; U937 cells, HUTS-21 LIBS mAb binding, flow cytometry; LDV ligand present at threefold Kd; 2% of 1,300 active; AID 2813; in the data active means inhibition above about 40%
Large screens that a line does not name were inactive (follow-up assays come after a bar, where shown). A selection: hits, their analogues and other compounds. The true share with any hit is near 1.8%.

COc1ccc(/C=C\C(=O)NCc2ccc3c(c2)cc(C)n3C)cc1OC	VLA-4 inh 58.1 | VLA-4 mod pick inactive
CN(C)S(=O)(=O)n1cc(/C=C(\NC(=O)c2ccccc2)C(=O)NCCCN2CCOCC2)c2ccccc21	none
CC(CCc1ccccc1)NC(=O)COC(=O)c1ccc(NC(N)=O)cc1 (centres undefined)	none
CCN1CCN(c2nc(Nc3cccc(OC)c3)nc(N)c2[N+](=O)[O-])CC1	none | VLA-4 mod pick inactive
OC(CNCc1ccco1)Cn1c2ccc(Br)cc2c2cc(Br)ccc21 (centres undefined)	VLA-4 inh 67 | VLA-4 mod pick inactive
O=c1c2[nH]c3ccc(Br)cc3c2ncn1CCCn1ccnc1	none | VLA-4 mod pick inactive
CCCCSc1nc2c(c(C(F)(F)F)c1C#N)CCC2	VLA-4 inh 64.0 | VLA-4 mod pick inactive
C#CCOc1ccc(C2C(C#N)=C(N)Oc3cc(O)ccc32)cc1 (centres undefined)	none
O=C1CCCc2ccccc2N1Cc1ccc(F)cc1	VLA-4 inh 52.1 | VLA-4 mod pick inactive
COC(=O)c1cccnc1-n1c(=O)c2cccnc2n(Cc2cccc([N+](=O)[O-])c2)c1=O	VLA-4 inh 67 | VLA-4 mod pick inactive
O=C(c1ccccc1)c1ccc2nc(N3CCN(C(=O)c4ccco4)CC3)c3nncn3c2c1	VLA-4 inh 55.4 | VLA-4 mod pick inactive
CCn1c(C)[n+](CC)c2ccc(S(=O)(=O)N(C)C)cc21	none
COc1ccc(NC(=O)CN2C(=O)C(=O)N(C3CCCC3)C2=O)c(OC)c1	none
O=S(=O)(CC=CCS(=O)(=O)c1ccccc1)c1ccccc1	none (no result: A3G deaminase, VLA-4 inh, APOBEC3A inh, beta cell repl)
O=c1c2ccccc2ncn1-c1cccc(Br)c1	none
O=C(Nc1cccc(Cl)c1)Nc1cccc(C(=O)O)c1	none | VLA-4 mod pick inactive
COC(=O)c1ccccc1NC(=O)C1CCN(C(=O)c2cc(OC)c(OC)c(OC)c2)CC1	none | VLA-4 mod pick inactive
CCN(CC(=O)Nc1ccc(NC(C)=O)cc1)C(=O)/C=C/c1cccs1	VLA-4 inh 54 | VLA-4 mod pick inactive
O=S(c1ccccc1)C(c1ccccc1)c1ccccc1 (centres undefined)	none (no result: A3G deaminase, VLA-4 inh, APOBEC3A inh, beta cell repl)
Cc1cc(C)nc(NS(=O)(=O)c2ccc(Br)cc2)n1	none | VLA-4 mod pick inactive
O=C(CSc1nnc(-c2ccc(Cl)cc2)n1Cc1ccco1)NCc1ccc2c(c1)OCO2	VLA-4 inh 89 | VLA-4 mod pick inactive
CC(C)c1ccc(C2(C)NC(=O)N(CC(=O)NC3CCCC(C)C3C)C2=O)cc1 (centres undefined)	VLA-4 inh 51.8 | VLA-4 mod pick inactive
CC(C)C1(C2CCCC2)NC(=O)NC1=O (centres undefined)	none (no result: A3G deaminase, VLA-4 inh, APOBEC3A inh, beta cell repl)
CCOC(=O)N1CCN(c2nc(C)c3c(n2)CC(C)CC3=O)CC1 (centres undefined)	VLA-4 inh 52.7 | VLA-4 mod pick inactive
O=C(N1CCOCC1)N1CCC(NC(=O)C23CC4CC(CC(C4)C2)C3)CC1	VLA-4 inh 52 | VLA-4 mod pick inactive
Cc1cc(C(=O)CN2CCCC(C)C2)c(C)n1-c1ccc(F)cc1 (centres undefined)	none | VLA-4 mod pick inactive
CC(C)(C)OC(=O)NCCCCCNC(=O)c1nc[nH]c1C(=O)N1CCc2ccccc2C1	none
Cc1cc(NC(=O)Cn2c(=O)oc3ccccc32)no1	none | VLA-4 mod pick inactive
NC(=O)CC(NC(=O)c1cccc(Br)c1)c1ccc(N2CCC(N3CCCCC3)CC2)c([N+](=O)[O-])c1 (centres undefined)	VLA-4 inh 56 | VLA-4 mod pick inactive
COc1cccc2cc(C(C)N(CCCN3CCOCC3)C(=S)Nc3cc(C)cc(C)c3)oc12 (centres undefined)	none
Cc1ccc(NC(=O)C2CCN(C(=O)c3ccccc3C)CC2)nc1	none | VLA-4 mod pick inactive
O=C(Nc1cccc(Cl)c1)Nc1ccccc1C(=O)O	none | VLA-4 mod pick inactive
CCCn1c(C)nnc1SCC(=O)NC1CCCCC1	none
O=C(Nc1ccc(F)cc1F)N1CCN(C/C=C/c2ccccc2)CC1	VLA-4 inh 55.0 | VLA-4 mod pick inactive
Cc1cc(C)nc(NS(=O)(=O)c2ccc(N)cc2)n1	none | VLA-4 mod pick inactive
Cc1ccccc1C(=O)N1CCC(C(=O)Nc2ccccc2Cl)CC1	none | VLA-4 mod pick inactive
Cc1ccc2c(c1C)NC(=O)C2(O)CC(=O)c1ccc2c(c1)OCO2 (centres undefined)	none
Cc1cccc(C(=O)OCC(=O)N(C)c2ccccc2)c1C	none | VLA-4 mod pick inactive
S=C(NCC1CCCO1)Nc1ccc(Cl)cc1 (centres undefined)	none
NC(=O)C1=C[C@@H](c2ccc(Br)cc2)C[C@@H](OCc2ccc(CO)cc2)O1	none
